In paper PMC5540273 (PLoS ONE, 2017):

What was measured:
Conditions in all cases: concentration: 1 μM, replicates: in singlicate; n = 1
MAP3K15 = test system: MAP3K15
MAP3K1 = test system: MAP3K1
MAP3K2 = test system: MAP3K2
MAP3K3 = test system: MAP3K3
MAP3K4 = test system: MAP3K4
MAP4K2 = test system: MAP4K2
MAP4K3 = test system: MAP4K3
MAP4K4 = test system: MAP4K4
MAP4K5 = test system: MAP4K5
MAPKAPK2 = test system: MAPKAPK2
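Further: KINOMEscan kinase panel screen.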

Row | SMILES | %Inh (MAP3K15) [%] | %Inh (MAP3K1) [%] | %Inh (MAP3K2) [%] | %Inh (MAP3K3) [%] | %Inh (MAP3K4) [%] | %Inh (MAP4K2) [%] | %Inh (MAP4K3) [%] | %Inh (MAP4K4) [%] | %Inh (MAP4K5) [%] | %Inh (MAPKAPK2) [%]
1 | COc1cccc(C2=C(Nc3cccc(O)c3)C(=O)NC2=O)c1 [SB-390771] | 0 | 0 | 12 | 0 | 38 | 8 | 0 | 4 | 0 | 17
2 | CN(c1ccc2c(c1)nc(NCc1ccccc1)n2C)c1ccnc(Nc2ccc(CS(C)(=O)=O)cc2)n1.Cl [GW811603] | 13 | 0 | 0 | 56 | 0 | 0 | 33 | 2 | 0 | 0
3 | CN1CCN(Cc2ccc(NC(=O)Nc3ccc(N(C)c4ccnc(Nc5ccc(CS(C)(=O)=O)cc5)n4)cc3)cc2)CC1.Cl [GW827654] | 100 | 37 | 59 | 61 | 96 | 67 | 95.5 | 95.8 | 82 | 0
4 | CN(c1ccc(F)c(NC(=O)c2cccc(OC(C)(C)C#N)c2Cl)c1)c1ccc2nc(NC(=O)C3CC3)sc2n1 | 0 | 0 | 0 | 15 | 0 | 0 | 0 | 75 | 0 | 0
5 | Fc1cc(Cl)ccc1Nc1ccnc2cc(-c3ccc(CN4CCOCC4)o3)ccc12 [GW560109] | 23 | 38 | 0 | 0 | 0 | 0 | 72 | 25 | 11 | 7
6 | Cc1cccc(Nc2nc(N[C@H]3CCCC[C@H]3N)ncc2C(N)=O)c1.Cl [GSK986310] | 16 | 17 | 84 | 71 | 0 | 98.4 | 31 | 74 | 34 | 19
7 | Cc1ccc(O)cc1Nc1ccnc2ccc(C(C)(C)C)cc12 [GW856805] | 26 | 27 | 32 | 31 | 23 | 43 | 0 | 0 | 4 | 0
8 | CCn1c(-c2nonc2N)nc2c(-c3ccccc3)ncc(OCCCN)c21.O=C(O)C(F)(F)F.O=C(O)C(F)(F)F [GSK260205] | 0 | 17 | 98.2 | 97.7 | 6 | 3 | 0 | 76 | 5 | 13
9 | Cc1nn2c(=O)cc(N3CCO[C@H](C)C3)nc2n1Cc1cccc(Cl)c1Cl [GSK2373693] | 22 | 66 | 7 | 0 | 4 | 0 | 4 | 17 | 10 | 12
10 | CNc1nccc(-c2ccc3c(N)n[nH]c3c2)n1 [GSK2206003] | 0 | 14 | 0 | 0 | 0 | 54 | 0 | 13 | 0 | 0
11 | Cl.O=C(Nc1ccc(Oc2ccc3[nH]c(NC(=O)c4ccco4)nc3c2)cc1)Nc1cc(C(F)(F)F)ccc1F [GW683134] | 0 | 27 | 7 | 0 | 0 | 0 | 17 | 24 | 32 | 93
12 | CN(C)CCNS(=O)(=O)c1ccc(-c2ccnc3[nH]ccc23)cc1 [GSK977620] | 14 | 11 | 49 | 19 | 0 | 11 | 31 | 20 | 8 | 0
13 | Cc1ccc(Nc2ccnc(Nc3ccc(C)c(F)c3)n2)cc1O.Cl [GW582868] | 0 | 2 | 0 | 0 | 40 | 0 | 96.8 | 5 | 2 | 0
14 | CC(C)c1nc(-c2ccc(F)c(NS(=O)(=O)c3c(F)cccc3F)c2)c(-c2ccnc(Nc3ccc(N4CCOCC4)nc3)n2)s1 [GSK1804250] | 26 | 17 | 13 | 0 | 23 | 8 | 22 | 4 | 58 | 14
15 | COC(=O)Nc1nc2cc(Oc3ccc(NC(=O)Nc4cccc(SC)c4)cc3)ccc2[nH]1.Cl [GW697999] | 0 | 15 | 1 | 0 | 0 | 0 | 0 | 0 | 0 | 0
16 | O=C(O)C(F)(F)F.O=c1[nH]ccc2nc(N[C@@H]3CCNC3)nc(Nc3cc(Cl)cc(Cl)c3)c12 [GSK2188764] | 26 | 24 | 81 | 78 | 19 | 99.9 | 77 | 94.1 | 76 | 31
17 | COc1cccc(-c2nc(-c3ccccc3)[nH]c2-c2ccncc2)c1 [SB-610250] | 0 | 16 | 9 | 0 | 0 | 0 | 0 | 1 | 0 | 17
18 | Cc1cc(-c2c(-c3ccc(F)cc3)ncn2CCCN2CCOCC2)nc(N)n1 [SB-222517] | 0 | 24 | 30 | 0 | 15 | 0 | 5 | 0 | 0 | 0
19 | O=C(Nc1n[nH]c2nc(-c3ccccc3O)ccc12)C1CC1 [SB-711880] | 0 | 0 | 19 | 4 | 0 | 0 | 44 | 58 | 0 | 0
20 | Cc1ccc(C)c(NC(=O)Nc2ccc(C)c(-c3ccc(C(=O)Nc4ccncc4)cc3)c2)c1 [GSK1398473] | 83 | 9 | 30 | 0 | 43 | 0 | 2 | 9 | 5 | 5
21 | Cc1ccccc1CC(=O)N1CCc2cc(-c3cn(C)c4ncnc(N)c34)ccc21 [GSK2603346] | 20 | 19 | 88 | 62 | 90 | 29 | 97.8 | 0 | 88 | 7
22 | Fc1cc(Cl)ccc1Nc1ccnc2cc(-c3ccc(CN4CCSCC4)o3)ccc12 [GW560106] | 0 | 6 | 0 | 0 | 0 | 0 | 8 | 40 | 50 | 5
23 | CCNC(=O)/C=C/c1n[nH]c2cc(Sc3ccccc3C(=O)NC)ccc12 | 5 | 38 | 20 | 30 | 3 | 30 | 65 | 39 | 24 | 12
24 | CN(C)c1ncnc2nc[nH]c12 [SKF-31736] | 37 | 11 | 16 | 0 | 0 | 0 | 0 | 0 | 0 | 0
25 | Cn1cc(-c2cnc(N)c3c(-c4ccc5c(c4)CCN5C(=O)Cc4ccccc4)csc23)cn1 [GSK2593074] | 35 | 4 | 75 | 64 | 82 | 36 | 97.6 | 0 | 98.8 | 0
26 | COc1ccc(C)c(Nc2ccnc(Nc3ccc(-c4cnc[nH]4)cc3)n2)c1.Cl [GW784041] | 0 | 0 | 0 | 28 | 18 | 0 | 6 | 23 | 19 | 0
27 | Cc1cccc(Nc2nc(NCCN)ncc2C(N)=O)c1 [GSK1292139] | 0 | 4 | 62 | 31 | 22 | 98.4 | 32 | 83 | 26 | 2
28 | CN(C)CCOc1ccc(-c2cc(-c3ccc(Cl)c(O)c3)c(-c3ccncc3)[nH]2)cc1.Cl.Cl [SB-684387] | 50 | 0 | 0 | 0 | 17 | 27 | 0 | 22 | 3 | 12
29 | O=C(Nc1n[nH]c2nc(-c3ccccc3)ccc12)C1CC1 [SB-708999] | 3 | 17 | 6 | 0 | 28 | 0 | 1 | 53 | 12 | 4
30 | O=C1NC(=O)C(c2ccccc2Cl)=C1Nc1cccc(Cl)c1 [SB-342409] | 0 | 10 | 1 | 3 | 3 | 0 | 5 | 0 | 0 | 37
